# In PubChem BioAssay AID848 (Columbia University Molecular Screening Center, 2007):
# Screen size: about 93,000 compounds; about 160 (0.17%) were called active. This excerpt belongs to a sample that is enriched for actives. Unmarked numbers belong to inactive results.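 How the source made its calls: active means cell count reduction exceeding the screen mean by over 5 SD, scaled to untreated wells per plate (cut at about 78% in these data); inactive means the rest.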
# Assay: HUVEC nuclei count loss under TNFa – imaging, Hoechst nuclei count, cytotoxicity control for VCAM1 expression modulator project, primary screen (AID 848);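 further: cells counted after 24 h of TNF alpha exposure following the 1 h pretreatment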
# Settings: HUVEC TNFalpha-stimulated, at 2 µM, stronger effect = higher value
row,SMILES,cell count reduction
1,O=C(c1cccc(F)c1)N1CCN(c2ccc([N+](=O)[O-])c(N3CCCCC3)c2)CC1,-7.8%
2,O=C1CCN(C(=O)Nc2ccccc2)N1,-11.8%
3,COc1c(Cl)cc(C(=O)Nc2ccc(Cl)cn2)cc1Cl,-4.4%
4,CC1CN(c2nc(-c3ccccc3)nnc2-c2ccccc2)CC(C)O1 (stereo unspecified),-11%
5,CCC(=O)NCCc1nc2ccccc2n1CC,14.3%
6,O=C1Nc2cc(Cl)c(Cl)cc2N(O)N1c1cc(Cl)cc(Cl)c1,-19.6%
7,Cc1c(NC(=O)CCCOc2ccccc2)cccc1[N+](=O)[O-],15.7%
8,Cc1ccc(Oc2ccc3c(c2)C(=O)N(c2cccc4cccnc24)C3=O)cc1,16.6%
9,O=C(Cc1ccc(S(=O)(=O)N2CCCC2)s1)NC1CCCCCC1,-12.9%
10,CC(C)c1ccc(/C=C/C(=O)NNC(=O)c2cccnc2)cc1,-4.2%
11,c1ccc(C2CCC(N3CCC(N4CCCCC4)CC3)CC2)cc1 (stereo unspecified),-1.7%
12,Fc1ccccc1COc1ccccc1CNCc1ccncc1,2.6%
13,C=CCn1c(-c2ccc(Cl)cc2)ccc(C#N)c1=O,4.1%
14,COCCCNCC(=O)Nc1sc(C)c(C)c1C(=O)OC,-27.9%
15,CCOc1cc(CNCCN(C)C)c(Cl)cc1OCC(=O)NCCc1ccccc1,8.2%
16,CN(C)Cc1ccccc1C1(O)c2ccccc2CSc2ccccc21 (stereo unspecified),12.2%
17,COC(=O)c1cccc(N(C(=O)c2ccco2)C(C(=O)NC2CCCC2)c2ccco2)c1 (stereo unspecified),1.3%
18,Cc1ccc(S(=O)(=O)N(CC(=O)NCCSC2CCCCC2)c2ccccc2F)cc1,-49.8%
19,CC(Oc1ccc(-c2ccccc2)c(F)c1)c1ccn(S(=O)(=O)c2cccc3ccccc23)n1 (stereo unspecified),-7.1%
20,CCn1c(SC)nc(O)c(C(c2ccc(OC)c(O)c2)c2c(O)nc(SC)n(CC)c2=O)c1=O,-7.3%
21,O=C1CCCC2=C1C(c1ccccc1)n1c(s/c(=C/c3cccc(F)c3)c1=O)=N2 (stereo unspecified),-15.2%
22,COc1ccc(Oc2coc3cc(OC(=O)c4cncc(Br)c4)ccc3c2=O)cc1,7%
23,Cc1cccc(N2CCN(S(=O)(=O)c3ccc4[nH]c(=O)c(=O)[nH]c4c3)CC2C)c1 (stereo unspecified),-4.3%

row,SMILES,cell count reduction
1,O=C(Oc1ccccc1)Oc1ccc2c(c1)oc(=O)c1ccccc12,-8.6%
2,CCc1ccc(NC(=O)CN2C(=O)CSC2=O)cc1,-18.2%
3,COc1ccc(NC(=O)/C(Cl)=C(/Cl)S(=O)Cc2ccc(C)cc2)cn1 (stereo unspecified),81.9% (active)
4,N/C(=N\OC(=O)CCc1ccccc1)c1ccc(Cl)cc1,-44%
5,Cc1ccc(-n2c(CNc3ccc(F)cc3)nnc2SCC(=O)N2CCOCC2)cc1,-20.7%
6,CCC(=O)NNc1cc(=O)c2c(=O)n(C)c(=O)n(C)c2[nH]1,13%
7,C=CCNc1cnn(-c2ccc(C)cc2)c(=O)c1Cl,-7.9%
8,Clc1ccc(-c2cc(COc3ccccc3)no2)cc1Cl,2%
9,CC(C)(C)NS(=O)(=O)c1ccc(NC(=O)NC2CCCCC2)cc1,2.5%
10,CCn1c2ccccc2c2cc(NC(=S)N3CCOCC3)ccc21,-4%
11,Cc1ccc(/C=N/NC(=O)c2sccc2OCc2ccc(F)cc2)cc1,-8.8%
12,NC(=O)C1(N2CCCCC2)CCN(C(=S)Nc2ccc(Cl)cc2)CC1,5.1%
13,O=C(N/N=C\c1ccc(-c2ccc(Cl)c(Cl)c2)o1)C(=O)N1CCCC1,-10.6%
14,Cc1cc(=O)oc2cc(OC(C)C(=O)Nc3ccc(N4CCOCC4)cc3)ccc12 (stereo unspecified),-7.6%
15,CCCc1ccc(OCc2ccc(C(=O)N/N=C/c3cccc([N+](=O)[O-])c3)o2)c(OC)c1,11.6%
16,COc1cc(OC)cc(C(=O)NC(=S)N2CCN(c3ccc(C(F)(F)F)cc3[N+](=O)[O-])CC2)c1,-5.1%
17,CSc1cc(C)n(-c2ccccc2C)c(=S)c1C(C)=O,-11.4%
18,Cc1cc(C)nc(SC(C)C(=O)N/N=C/c2cccs2)n1 (stereo unspecified),-19.7%
19,COc1ccccc1-c1n[nH]c2c1[C@H](C)CC[C@H]2C(C)C,-1.8%
20,CCC(c1nnnn1C(C)(C)C)N(Cc1cc2cccc(C)c2n2nnnc12)C1CCCC1 (stereo unspecified),-17%
21,CCC(C(=O)NCc1ccc(OC)cc1)n1nc(C)n2c(cc3occc32)c1=O (stereo unspecified),-4.6%
22,O=C(Nc1ccccc1)O/N=C1\CCCCC1c1ccc([N+](=O)[O-])cc1[N+](=O)[O-] (stereo unspecified),-15.6%
23,COc1ccc(CC(=O)Nc2sc(Cc3ccccc3)c(C)c2C(N)=O)cc1,-1.7%
